Reference: PubChem BioAssay (Tox21)
Several values for one entry are separate records, joined by “and”; a condition that tells them apart may be missing. Identical values can stand only once. Inconclusive results are not listed. Where a structure was tested more than once in an assay, its records may differ in their call. Activity calls are given as the source filed them. Unless noted, the call rests on the fitted dose curve; in most records, active means well fitted curve in the direction sought with a large enough effect in the repeat runs; inconclusive means weak or mixed curves; inactive means no such curve, though single readings can be large; an effect the other way counts as inactive or inconclusive.

Experiments:
[1] = target: Aryl hydrocarbon receptor (Homo sapiens) (UniProt P35869); test: qHTS assay to identify small molecule that activate the aryl hydrocarbon receptor (AhR) signaling pathway (AID 743085); further: nearly all actives have a fitted effect of over 15% in size; further: potency means the concentration at half of the fitted maximal effect;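 on activation: HG2L7.5c1 human HepG2 liver cells with stably integrated DRE-driven firefly reporter; series mostly up to about 70 µM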
Aryl hydrocarbon receptor (Homo sapiens), sequence (P35869 whole entry, looked up): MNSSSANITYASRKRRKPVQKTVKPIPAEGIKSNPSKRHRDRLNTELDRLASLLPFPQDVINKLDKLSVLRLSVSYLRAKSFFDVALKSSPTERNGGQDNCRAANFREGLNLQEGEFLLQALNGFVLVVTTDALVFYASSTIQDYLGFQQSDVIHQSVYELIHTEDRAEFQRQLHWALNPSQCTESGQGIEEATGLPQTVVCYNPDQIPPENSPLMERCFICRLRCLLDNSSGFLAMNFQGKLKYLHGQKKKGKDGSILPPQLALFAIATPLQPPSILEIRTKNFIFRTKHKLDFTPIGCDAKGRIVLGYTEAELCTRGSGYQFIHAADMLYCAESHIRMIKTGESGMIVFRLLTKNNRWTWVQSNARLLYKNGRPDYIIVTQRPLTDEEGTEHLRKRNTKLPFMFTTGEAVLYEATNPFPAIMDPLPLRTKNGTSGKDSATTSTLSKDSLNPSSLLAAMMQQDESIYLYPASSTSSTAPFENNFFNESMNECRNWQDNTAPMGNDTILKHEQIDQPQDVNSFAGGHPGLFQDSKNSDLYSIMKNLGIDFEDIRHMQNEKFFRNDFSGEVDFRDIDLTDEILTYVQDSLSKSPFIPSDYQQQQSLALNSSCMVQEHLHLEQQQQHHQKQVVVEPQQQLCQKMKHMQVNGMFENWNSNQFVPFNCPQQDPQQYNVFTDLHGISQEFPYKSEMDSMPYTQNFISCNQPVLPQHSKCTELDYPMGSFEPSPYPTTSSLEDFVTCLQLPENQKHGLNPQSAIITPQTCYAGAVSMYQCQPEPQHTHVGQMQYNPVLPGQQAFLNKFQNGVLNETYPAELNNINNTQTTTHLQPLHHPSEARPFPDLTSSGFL
In short: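 24 h compound exposure, 37C, HepG2-derived HG2L7.5c1 cells with DRE-responsive luciferase. Readouts: fluorescence viability, then luminescence at room temperature after 30 min.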

[2] = qHTS assay to identify small molecule that activate the aryl hydrocarbon receptor (AhR) signaling pathway - cell viability counter screen (AID 743086);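 further: HepG2 liver cells carrying the AhR DRE luciferase reporter; series mostly up to about 70 µM; nearly all actives have a fitted effect of over 45% in size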
In short: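 HepG2-AhR-luc (HG2L7.5c1) cells, 4000/well, treated 24 h at 37 C with compound; viability measured as CellTiter-Fluor fluorescence after 30 min in the same wells as the luciferase read.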

[3] = target: Peroxisome proliferator-activated receptor gamma (Homo sapiens) (UniProt P37231); test: qHTS assay to identify small molecule agonists of the peroxisome proliferator-activated receptor gamma (PPARg) signaling pathway (AID 743094; active means well fitted activation curve with a large enough effect in the signal ratio in the repeat runs, not every such curve was filed as active; the % refers to the signal ratio)
Peroxisome proliferator-activated receptor gamma (Homo sapiens), sequence (P37231 whole entry, looked up): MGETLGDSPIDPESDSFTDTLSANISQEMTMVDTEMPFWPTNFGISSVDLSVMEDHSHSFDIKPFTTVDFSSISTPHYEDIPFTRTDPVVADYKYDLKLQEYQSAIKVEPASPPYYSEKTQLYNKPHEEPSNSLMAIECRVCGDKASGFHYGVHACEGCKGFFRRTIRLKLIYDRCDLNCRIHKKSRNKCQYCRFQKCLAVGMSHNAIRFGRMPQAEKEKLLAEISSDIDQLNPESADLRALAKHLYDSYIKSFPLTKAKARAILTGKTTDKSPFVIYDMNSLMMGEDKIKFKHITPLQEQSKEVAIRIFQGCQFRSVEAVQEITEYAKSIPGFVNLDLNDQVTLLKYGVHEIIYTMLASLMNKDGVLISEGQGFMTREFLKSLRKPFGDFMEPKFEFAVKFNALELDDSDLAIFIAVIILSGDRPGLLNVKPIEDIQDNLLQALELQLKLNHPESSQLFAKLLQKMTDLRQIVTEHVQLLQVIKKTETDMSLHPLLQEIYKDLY
In short: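 Beta-lactamase FRET fluorescence was the read-out after a 1 h room-temperature substrate step, following 17 h compound treatment at 37C of HEK293H cells expressing a UAS-driven bla reporter responsive to PPARg.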

[4] = target: Peroxisome proliferator-activated receptor gamma (Homo sapiens) (UniProt P37231); test: qHTS assay to identify small molecule antagonists of the peroxisome proliferator-activated receptor gamma (PPARg) signaling pathway (AID 743191; calls by dose curve; further: series mostly up to about 63 µM; nearly all actives have a fitted effect of over 30% in size)
In short: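 GeneBLAzer PPARg UAS-bla HEK293H cells, 5 h post-plating, exposed to compounds 17 h at 37C. LiveBLAzer B/G FRET substrate added for 1 h at room temperature; beta-lactamase reporter read by fluorescence intensity.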

[5] = qHTS assay to identify small molecule antagonists of the peroxisome proliferator-activated receptor gamma (PPARg) signaling pathway - cell viability counter screen (AID 743194); settings: Potency: co-treated with 50 nM rosiglitazone; further: nearly all actives have a fitted effect of over 55% in size
In short: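 Cytotoxicity counter screen in PPARg-bla HEK293H cells, same wells as reporter assay. Compounds plus 50 nM rosiglitazone (final) for 17 h at 37 C, then viability read by CellTiter-Glo luminescence.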

[6] = qHTS assay for small molecule agonists of the antioxidant response element (ARE) signaling pathway - cell viability counter screen (AID 743203; calls by dose curve; further: nearly all actives have a fitted effect of over 55% in size)
In short: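 HepG2 cells carrying ARE-driven beta-lactamase; 2,000 cells/well; 5 hrs plating; compound pinned from DMSO; 16 hrs 37C/5% CO2; CellTiter-Glo added; 30 min RT; luminescence.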

[7] = qHTS assay for small molecule activators of the heat shock response signaling pathway - cell viability counter screen (AID 743209); further: nearly all actives have a fitted effect of over 50% in size
In short: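 Luminescence from CellTiter-Glo, added after the beta-lactamase FRET read, gave the viability signal. Cells were HSE-bla HeLa treated with DMSO-dissolved compounds for 5 h at 37 C following overnight plating.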

[8] = qHTS assay for small molecule activators of the heat shock response signaling pathway (AID 743210; active means well fitted activation curve with a large enough effect in the signal ratio in the repeat runs, with a control signal flat, not every such curve was filed as active; the % refers to the signal ratio; further: series mostly up to about 63 µM)
In short: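 HSE-bla HeLa cells (beta-lactamase reporter under heat shock response elements), plated overnight, then exposed to compounds 5 h at 37 C; LiveBLAzer B/G FRET substrate added, 2.5 h at room temperature, fluorescence intensity read.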

[9] = qHTS assay to identify small molecule agonists of the peroxisome proliferator-activated receptor delta (PPARd) signaling pathway - cell viability counter screen (AID 743211); further: nearly all actives have a fitted effect of over 55% in size
In short: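 Luminescent ATP viability assay (CellTiter-Glo, 30 min RT) in UAS-bla HEK293H cells carrying the PPAR delta reporter construct, 3000 cells/well, after a 17 h compound treatment at 37 C.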

[10] = target: Peroxisome proliferator-activated receptor delta (Homo sapiens) (UniProt Q03181); test: qHTS assay to identify small molecule agonists of the peroxisome proliferator-activated receptor delta (PPARd) signaling pathway (AID 743212; calls by dose curve)
Peroxisome proliferator-activated receptor delta (Homo sapiens), sequence (Q03181 whole entry, looked up): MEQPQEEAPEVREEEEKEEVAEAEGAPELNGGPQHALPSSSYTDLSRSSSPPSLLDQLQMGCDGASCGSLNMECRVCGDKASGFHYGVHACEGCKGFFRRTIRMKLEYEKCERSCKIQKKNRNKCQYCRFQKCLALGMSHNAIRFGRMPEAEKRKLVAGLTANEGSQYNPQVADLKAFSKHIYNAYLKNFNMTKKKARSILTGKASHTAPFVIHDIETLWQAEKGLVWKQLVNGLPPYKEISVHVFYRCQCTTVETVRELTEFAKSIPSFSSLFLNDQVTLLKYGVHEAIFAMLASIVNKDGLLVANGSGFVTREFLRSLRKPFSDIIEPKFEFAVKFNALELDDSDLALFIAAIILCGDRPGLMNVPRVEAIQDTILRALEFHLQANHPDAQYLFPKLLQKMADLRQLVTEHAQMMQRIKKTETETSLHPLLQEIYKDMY
In short: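 GeneBLAzer UAS-bla HEK293H cells carrying a PPARδ construct were exposed to compounds at 37 °C. Beta-lactamase activity was read by FRET fluorescence after 2 h at room temperature with LiveBLAzer B/G substrate.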

[11] = target: Peroxisome proliferator-activated receptor delta (Homo sapiens) (UniProt Q03181); test: qHTS assay to identify small molecule antagonists of the peroxisome proliferator-activated receptor delta (PPARd) signaling pathway (AID 743215; active means well fitted inhibition curve with a large enough effect in the signal ratio in the repeat runs, not every such curve was filed as active; the % refers to the signal ratio;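 further: cells stimulated with agonist L165041 at 300 nM final during compound exposure; series mostly up to about 62 µM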)
In short: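 Read-out is beta-lactamase FRET fluorescence, measured 2 h after substrate addition at room temperature. Beforehand, UAS-bla HEK293H cells carrying the PPARd reporter were exposed to compounds with L165041 at 300 nM final for 17 h at 37 C.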

[12] = target: Bile acid receptor (Homo sapiens) (UniProt Q96RI1); test: qHTS assay to identify small molecule agonists of the farnesoid-X-receptor (FXR) signaling pathway (AID 743220; active means well fitted activation curve with a large enough effect in the signal ratio in the repeat runs, not every such curve was filed as active; the % refers to the signal ratio)
Bile acid receptor (Homo sapiens), sequence (Q96RI1 whole entry, looked up): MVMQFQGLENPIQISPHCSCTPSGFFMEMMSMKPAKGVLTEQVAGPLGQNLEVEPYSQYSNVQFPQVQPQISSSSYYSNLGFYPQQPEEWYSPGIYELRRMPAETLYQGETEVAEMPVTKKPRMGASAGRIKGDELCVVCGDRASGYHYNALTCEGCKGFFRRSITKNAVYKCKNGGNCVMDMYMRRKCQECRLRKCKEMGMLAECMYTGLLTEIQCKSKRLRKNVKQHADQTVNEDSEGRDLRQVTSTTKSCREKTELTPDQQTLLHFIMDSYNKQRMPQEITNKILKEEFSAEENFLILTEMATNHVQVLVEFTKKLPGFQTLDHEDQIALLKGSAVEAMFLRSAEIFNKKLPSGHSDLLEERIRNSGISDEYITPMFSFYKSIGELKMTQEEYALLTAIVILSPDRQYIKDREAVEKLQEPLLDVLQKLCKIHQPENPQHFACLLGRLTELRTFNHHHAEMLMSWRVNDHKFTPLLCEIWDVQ
In short: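 Beta-lactamase reporter under UAS control in GeneBLAzer FXR HEK 293T cells (5000/well) measured with LiveBLAzer FRET substrate after 2 h at room temperature. Compound exposure lasted 16 h at 37C.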

[13] = qHTS assay to identify small molecule antagonists of the farnesoid-X-receptor (FXR) signaling pathway - cell viability counter screen (AID 743221; active means well fitted cell-killing curve with a large enough effect in the repeat runs, not every such curve was filed as active; further: nearly all actives have a fitted effect of over 50% in size)
In short: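 In GeneBLAzer FXR-UAS-bla HEK 293T cells stimulated with 50 uM chenodeoxycholic acid (final), compounds acted for 16 h at 37 C. Viability was assessed afterwards by CellTiter-Glo luminescence.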

[14] = target: Vitamin D3 receptor (Homo sapiens) (UniProt P11473); test: qHTS assay to identify small molecule agonists of the vitamin D receptor (VDR) signaling pathway (AID 743222; calls by dose curve)
Vitamin D3 receptor (Homo sapiens), sequence (P11473 whole entry, looked up): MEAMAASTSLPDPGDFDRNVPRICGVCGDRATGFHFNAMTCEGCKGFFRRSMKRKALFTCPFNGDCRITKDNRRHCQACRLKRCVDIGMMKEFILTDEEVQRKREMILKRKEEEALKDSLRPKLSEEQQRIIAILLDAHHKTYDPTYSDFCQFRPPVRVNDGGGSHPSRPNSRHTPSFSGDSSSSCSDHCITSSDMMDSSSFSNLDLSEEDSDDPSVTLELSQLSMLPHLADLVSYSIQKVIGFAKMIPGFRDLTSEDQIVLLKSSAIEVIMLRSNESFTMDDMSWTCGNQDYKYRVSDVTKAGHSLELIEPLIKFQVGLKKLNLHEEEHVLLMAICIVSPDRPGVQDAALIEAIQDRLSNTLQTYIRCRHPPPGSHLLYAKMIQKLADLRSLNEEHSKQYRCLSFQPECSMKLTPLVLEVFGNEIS
In short: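 VDR-bla cells, 2,000/well; 4 h preincubation 37C; cpd (DMSO) 16 h; LiveBLAzer B/G substrate 2 h RT; fluorescence intensity read.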

[15] = target: Vitamin D3 receptor (Homo sapiens) (UniProt P11473); test: qHTS assay to identify small molecule antagonists of the vitamin D receptor (VDR) signaling pathway (AID 743223; active means well fitted inhibition curve with a large enough effect in the signal ratio in the repeat runs, not every such curve was filed as active; the % refers to the signal ratio)
In short: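 Agonist 1alpha,25-dihydroxyvitamin D3 (3 nM in well) was added with each compound to VDR-bla cells preincubated 4 h. Cells stood 16 h at 37C, then FRET substrate 2 h at room temperature; fluorescence intensity recorded.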

[16] = qHTS assay to identify small molecule agonists of the vitamin D receptor (VDR) signaling pathway - cell viability counter screen (AID 743224); further: series mostly up to about 63 µM; nearly all actives have a fitted effect of over 50% in size
In short: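 Luminescence from CellTiter-Glo, read after 30 min at room temperature, reports viability of VDR-bla cells treated with compounds for 16 h at 37C in the wells used for the beta-lactamase FRET read.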

[17] = qHTS assay for small molecule agonists of the antioxidant response element (ARE) signaling pathway (AID 743202; active means well fitted activation curve with a large enough effect in the signal ratio in the repeat runs, not every such curve was filed as active; the % refers to the signal ratio; further: potency means the concentration at half of the fitted maximal effect)
In short: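 ARE-bla HepG2 cells (beta-lactamase reporter under the antioxidant response element), plated 5 hours, then exposed to compounds 16 hours at 37 C. LiveBLAzer B/G FRET substrate added for 2 hours at room temperature; fluorescence intensity read.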

[18] = qHTS assay to identify small molecule antagonists of the peroxisome proliferator-activated receptor delta (PPARd) signaling pathway - cell viability counter screen (AID 743213); further: nearly all actives have a fitted effect of over 50% in size
In short: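 HEK293H cells with the PPARd UAS-bla reporter, co-treated 17 h at 37 C with compounds and L165041 (300 nM final), were lysed with CellTiter-Glo. Luminescence indicated viable cell content.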

[19] = qHTS assay to identify small molecule agonists of the farnesoid-X-receptor (FXR) signaling pathway - cell viability counter screen (AID 743218); further: nearly all actives have a fitted effect of over 45% in size
In short: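 HEK 293T FXR-bla cells; 5 h pre-incubation, 16 h compound exposure at 37 C; LiveBLAzer substrate 2 h RT, then CellTiter-Glo 30 min RT, luminescence.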

[20] = target: Bile acid receptor (Homo sapiens) (UniProt Q96RI1); test: qHTS assay to identify small molecule antagonists of the farnesoid-X-receptor (FXR) signaling pathway (AID 743217; active means well fitted inhibition curve with a large enough effect in the signal ratio in the repeat runs, not every such curve was filed as active; the % refers to the signal ratio)
In short: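 HEK 293T FXR-UAS-bla, 5000 cells/well; compound + CDCA 50 uM final; 16 h, 37 °C; B/G FRET substrate 2 h RT; fluorescence.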

Measured: Potency

CCOC(=O)C(Cl)Cc1cc(-n2nc(C)n(C(F)F)c2=O)c(F)cc1Cl (configuration not stated)
not listed: [17] | [18] | [19] | [20]
inactive: all other assays above

CCOC(=O)CC(SP(=S)(OC)OC)C(=O)OCC (configuration not stated)
inactive and 33.1 µM (active): [1]
active: [17] 6.86 µM
not listed: [8] | [9] | [10] | [12] | [20]
inactive: all other assays above

COc1cccc(C=O)c1
not listed: [11] | [12] | [15] | [20]
inactive: all other assays above

CC(=O)CN(CC(C)=O)N=O
not listed: [10] | [12] | [14] | [15] | [20]
inactive: all other assays above

NC(=O)OCCCc1ccccc1
not listed: [5] | [10] | [11] | [12] | [13] | [14] | [15] | [20]
inactive: all other assays above

CCCCS(=O)(=O)Cl
not listed: [17] | [18]
inactive: all other assays above

CCCC[N+](=O)[O-]
not listed: [10] | [11]
inactive: all other assays above

CCCCOC(C)=O
not listed: [8] | [10] | [14] | [15] | [18]
inactive: all other assays above

O=C(O)C(Br)(Br)Br
active: [17] 5.44 µM
not listed: [11] | [12] | [20]
inactive: all other assays above
